Rows were chosen to be rich in hits. Some 9.3% of all compounds tested hit in one or more screens of this group.
Rab9 prom act: activators of Rab9 promoter. Potency, µM (series often up to 9.22 µM), inactives show top-dose activation, negative = inhibition, most hits filed as activators. AID 485297. Huh7 Rab9 promoter-luciferase reporter, luminescence, 24 h. actives 2.8% (n = 320,000); further: % of control where 0% means no effect; nearly all actives have a fitted effect of over 60% in size
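Huh7 cells stably carrying Rab9 promoter–luciferase reporter, plated 1500 cells/well, compound added after 2 h and incubated 24 h at 37 °C; luciferase luminescence then read after 10 min with detection reagent.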
ELG1 genotox: induces genotoxicity in HEK293T cells with luciferase-tagged ELG1 | actives 1.3% (n = 330,000) | AID 504466 | Potency, µM (titrated, usually from 46 µM), for inactives: top-dose activity change, positive = activation, actives largely listed as activators | HEK293T ELG1-luciferase reporter, luminescence, 16 h; further: % of control where 0% means no effect; nearly all actives have a fitted effect of over 60% in size
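HEK293T cells expressing luciferase-tagged ELG1 were exposed to compound or DMSO vehicle for 16 hr at 37 °C and 5% CO2. Luciferase activity was then measured with ONE-Glo after 30 min at room temperature.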
FLuc counter: inhibits or activates purified firefly luciferase, miR-21 counter-screen | purified FLuc, Km substrates, luminescence inhibition | Potency, µM (top dose mostly 57.5 µM), for the others: top-dose activity change, negative = inhibition, actives largely listed as inhibitors | actives 6.9% (n = 360,000) | AID 588342;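 further: plate controls were vehicle for no effect and reference inhibitor for full effect; nearly all actives have a fitted effect of over 55% in size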
Target sequence (P08659 whole entry, looked up): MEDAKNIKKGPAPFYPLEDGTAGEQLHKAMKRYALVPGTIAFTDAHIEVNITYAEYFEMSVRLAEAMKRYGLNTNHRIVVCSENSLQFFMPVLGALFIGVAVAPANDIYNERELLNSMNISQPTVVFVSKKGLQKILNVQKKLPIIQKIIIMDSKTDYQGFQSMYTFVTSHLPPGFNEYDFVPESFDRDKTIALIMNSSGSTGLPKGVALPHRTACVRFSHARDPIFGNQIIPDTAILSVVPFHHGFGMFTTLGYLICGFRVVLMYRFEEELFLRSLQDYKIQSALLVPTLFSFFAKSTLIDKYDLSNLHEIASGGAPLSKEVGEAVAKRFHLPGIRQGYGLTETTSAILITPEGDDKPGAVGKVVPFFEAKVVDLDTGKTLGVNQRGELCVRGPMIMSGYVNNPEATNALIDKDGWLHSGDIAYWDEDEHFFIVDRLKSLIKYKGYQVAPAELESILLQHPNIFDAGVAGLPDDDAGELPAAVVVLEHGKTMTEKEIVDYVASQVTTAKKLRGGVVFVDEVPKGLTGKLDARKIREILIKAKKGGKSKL
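Purified P. pyralis luciferase (10nM final) with 10uM D-luciferin and 10uM ATP (Km levels) in 50mM Tris acetate pH 7.5, 10mM Mg acetate, 0.01% Tween-20, 0.05% BSA; qHTS 6-point titration, ~60 µM downward; luminescence read.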
NPC1 prom act: activators of NPC1 promoter. Huh7 NPC1 promoter luciferase reporter, 24 h. Potency, µM (doses to about 9.22 µM), without a hit: at the top dose activation, hits mostly activators. actives 2.4% (n = 320,000); further: % of control where 0% means no effect; nearly all actives have a fitted effect of over 60% in size
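Luciferase expression driven by the NPC1 promoter was measured in stably transfected Huh7 cells after a 24 h compound incubation, using a luciferase reagent and a luminescence read.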
ELG1 repair inh: inhibitors of ELG1-dependent DNA repair in HEK293T cells. AID 504467. actives 2.3% (n = 330,000). HEK293T ELG1-luciferase reporter, luminescence, 16 h; DNA damage induced by 5-fluorouridine. Potency, µM (series often up to 46.1 µM), inactives show top-dose activity change, negative = inhibition, actives largely listed as inhibitors; further: on the % scale 0 is the no-effect control and ±100 the full control effect; nearly all actives have a fitted effect of over 55% in size
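Overnight (16 hr) co-exposure of 2,000 cells/well to 5-fluorouridine and compound at 37 °C preceded detection. Luciferase was quantified via ONE-Glo luminescence; loss of signal denotes inhibition.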
SMN2 splice up: enhancers of SMN2 splice variant expression | AID 1458 | Potency, µM (top dose mostly 46.1 µM), inactives show top-dose activity change, positive = activation, usual class: activators | actives 2.8% (n = 210,000) | HEK293 SMN2-luciferase splicing reporter, luminescence, 30-36 h; further: % of control where 0% means no effect; nearly all actives have a fitted effect of over 55% in size
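HEK293 cells carry an SMN2 […]–luciferase reporter in which exon 7 inclusion puts luciferase in frame. Cells were plated 10-12 h before compound addition, then incubated 30-36 h at 37C. ONE-Glo luminescence was read; sodium butyrate at 4.5 mM final served as control.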
The depositor's hits bear a star; ? = inconclusive; / = no result shown; [ ] = another dose, or the depositor's remark. The call rests on the fitted dose curve; in most records, active means well fitted curve in the direction sought with a large enough effect; inconclusive means small, poorly fitted or top-dose-only effect, or another doubt; inactive means no such curve, though single readings can be large; an effect the other way counts as inactive or inconclusive. Potency means the concentration at half of the fitted maximal effect.

SMILES	Rab9 prom act	ELG1 genotox	FLuc counter	NPC1 prom act	ELG1 repair inh	SMN2 splice up
CCCN(Cc1ccccc1)C(=S)Nc1ccc(F)cc1	-4%	-2%	4%	-6%	-8%	-23%
CCc1c(C)[nH]c(C(=O)OCc2ccccc2)c1C	?	?	?	21%	?	/
Cc1ccc(SCCC(=O)Nc2cccc(N(C)S(C)(=O)=O)c2)cc1	-2%	-5%	?	-1%	?	-41%
COc1ccc(-c2cc3ccc(O)cc3oc2=O)cc1OC	1%	?	?	?	?	/
Nc1ccc2nc(-c3ccccc3)sc2c1	/	/	0.3µM*	/	/	0.5µM*
CN1CCN(c2ccc(-c3ccnn3C(=O)Nc3cccc(C(F)(F)F)c3)cc2)CC1	23%[1.84 µM]	?	21µM*	3.5µM*	?	13µM*
Oc1cc2c(cc1O)C1c3ccc(O)c(O)c3OCC1(O)C2 (centres undefined)	9%	1%	8.5µM*	1%	-6%	-106%
COc1ccc(/C=N\NC(=O)c2ccccc2OC)cc1COc1c(F)c(F)c(F)c(F)c1F	-49%	-14%	1%	-38%	?	/
COc1ccccc1/C=C/C=N/NC(=O)Cc1cccn1C	4%	15%	?	11%	29%	?
CC(=O)Nc1ccc2nc(SCC(=O)Nc3ccc(N4CCOCC4)c(Cl)c3)sc2c1	?	0%	8.5µM*	?	?	?
Cn1c(=O)c2c(nc(NCCc3ccccc3)n2Cc2ccc(F)cc2)n(C)c1=O	-20%	-18%	4%	-9%	12µM*	-4%
Cc1ccc(-c2cc(-c3ccccc3)nc(NN)n2)cc1	2%	-4%	?	2%	?	/
O=C(O)c1cc(N=Cc2ccccc2O)cc(C(=O)O)c1	/	/	/	/	/	-7%[9.22 µM]
Cn1cc2ccc(N)cc2n1	-5%	-2%	-16%	1%	-1%	/
c1ccc(-c2nc(NCCCn3ccnc3)c3ccccc3n2)cc1	0%	-10%	-2%	-5%	?	9%
CCOc1cc(-c2nnc(SCC(=O)NCc3ccc(C)cc3)nc2-c2ccc(OC)c(OCC)c2)ccc1OC	/	/	2%	/	/	/
CS(=O)(=O)Nc1ccccc1C(=O)Nc1ccc2c(c1)OCCO2	2%	?	12µM*	0%	?	18%
CCCNc1ncccc1C(N)=O	1%	-1%	-1%	5%	?	-10%
CN(Cc1ccccc1)C(=O)c1cc(-c2ccc(Br)cc2)on1	?	8%	15µM*	9%	?	?
COc1ccc(NC(=O)CN2CCC3(O)CCCCC3C2c2cc(OC)ccc2OC)cc1 (centres undefined)	0%	-2%	3%	2%	-11%	-22%
O=C1/C(=C/c2cccnc2)CCC/C1=C\c1cccnc1	-44%	-13%	-22%	-6%	4.1µM*	-100%
CC(=O)Nc1cc2nn(-c3ccccc3)nc2cc1C	0.56µM*	3.3µM*	2.4µM*	0.63µM*	?	/
O=C(Nc1nnc(-c2cccs2)o1)c1cccc(Oc2ccccc2)c1	7%	-9%	-16%	3%	-28%	1%
COc1ccc(NC(=O)c2oc3ccc4c(c3c2C)C(=O)CC(C)(C)O4)cc1OC	/	/	0.43µM*	/	/	/
O=C(CN1CCN(Cc2ccc3c(c2)OCO3)CC1)Nc1cc(S(=O)(=O)N2CCCC2)ccc1Cl	-21%	-1%	-1%	-23%	?	-58%
COc1ccc(N=[N+]([O-])c2ccc(OC)cc2)cc1	/	/	/	/	/	7.1µM*
CC(C)C(=O)N1CCc2cc(-c3csc(N)n3)ccc21	3.5µM*	22%	13µM*	?	?	13µM*
Cc1ccc(NC(=O)c2c(C)nc3ccccn23)cc1C	1.8µM*	-1%	8.5µM*	3.2µM*	?	13µM*
Cc1cc(NCCCn2ccnc2)n2ncc(-c3ccccc3)c2n1	0.11µM*	0.29µM*	0.34µM*	0.4µM*	?	-38%

Bioassay records deposited in PubChem by National Center for Advancing Translational Sciences (NCATS).
